# Whole data set: some 2,900 compounds, median “IRF Lucia reporter activity, fold change vs agonist alone” near 0.9, cut for the highest 2% near 2.8. The list comes from a sample in which the highest values are over-represented; it also holds similar structures and randomly drawn compounds.
# Columns and labels:
# RAW-Dual [1] = assay: IRF Lucia reporter activity, fold change vs agonist alone; higher = enhanced IRF activity; conditions: library stock concentration (final ~1000-fold dilution): 10 mM, agonist: MPLA (TLR4) […]
# How it was run: (§1)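 RAW-Dual macrophages (50,000 cells/well in DMEM, 384-well plates) received 50 nL of library stock by pin tool, then a PRR agonist 1 h later, and were kept at 37 °C, 5% CO2. After 20 hours, supernatant was read for IRF by QuantiLuc luminescence and for NF-κB by QuantiBlue absorbance at 620 nm. Reporter activity is fold change over agonist-alone wells. Cytotoxic wells had IncuCyte confluency below 70% of agonist controls in both mask sets.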
# RAW-Dual [2] = assay: IRF Lucia reporter activity, fold change vs agonist alone; cytotoxicity flag (confluency mask): not cytotoxic; higher = enhanced IRF activity
# How it was run: as §1
# RAW-Dual [3] = assay: IRF Lucia reporter activity, fold change vs agonist alone; cytotoxicity flag (confluency mask): cytotoxic (confluency <70% of control); higher = enhanced IRF activity
# How it was run: as §1
# [4] = cytotoxicity flag (confluency mask): not cytotoxic
# [5] = agonist: 3'3'-cGAMP (STING) 10 ug/mL
# [6] = cytotoxicity flag (confluency mask): cytotoxic (confluency <70% of control)
smiles,measurement,setting,value
Cc1cc(C(C)Nc2ccccc2C(=O)O)c2nc(N3CCOCC3)cc(=O)n2c1 (stereo not drawn),IRF Lucia reporter activity,RAW-Dual [1]; [4],0.843
CC(O)CO.CCOc1ccc(Cc2cc(C3OC(CO)C(O)C(O)C3O)ccc2Cl)cc1.O (stereo not drawn) (library stock concentration (final ~1000-fold dilution): 10 mM),IRF Lucia reporter activity,RAW-Dual [2]; [5],1.07
same,IRF Lucia reporter activity,RAW-Dual [2]; agonist: LPS (TLR4) 0.1 ug/mL,1.03
CC(O)CO.CCOc1ccc(Cc2cc(C3OC(CO)C(O)C(O)C3O)ccc2Cl)cc1.O (stereo not drawn),IRF Lucia reporter activity,RAW-Dual [1]; [4],1.05
CC(Cn1cnc2c(N)ncnc21)OCP(=O)(O)O (stereo not drawn) (library stock concentration (final ~1000-fold dilution): 10 mM),IRF Lucia reporter activity,RAW-Dual [2]; [5],1
same,IRF Lucia reporter activity,RAW-Dual [2]; agonist: LPS (TLR4) 0.1 ug/mL,1
CC(Cn1cnc2c(N)ncnc21)OCP(=O)(O)O (stereo not drawn),IRF Lucia reporter activity,RAW-Dual [1]; [4],1.05
Nc1ncnc2c1ncn2C(C=O)OC(C=O)CO (stereo not drawn) (library stock concentration (final ~1000-fold dilution): 10 mM),IRF Lucia reporter activity,RAW-Dual [2]; [5],0.427
same,IRF Lucia reporter activity,RAW-Dual [2]; agonist: LPS (TLR4) 0.1 ug/mL,0.724
CC(C)(C)C(=O)OCOP(=O)(COCCn1cnc2c(N)ncnc21)OCOC(=O)C(C)(C)C (library stock concentration (final ~1000-fold dilution): 10 mM),IRF Lucia reporter activity,RAW-Dual [2]; [5],2.04
same,IRF Lucia reporter activity,RAW-Dual [2]; agonist: LPS (TLR4) 0.1 ug/mL,2.36
CC(C)(C)C(=O)OCOP(=O)(COCCn1cnc2c(N)ncnc21)OCOC(=O)C(C)(C)C,IRF Lucia reporter activity,RAW-Dual [1]; [4],2.95
Cc1ccc(C2OC(CO)C(O)C(O)C2O)cc1Cc1ccc(-c2ccc(F)cc2)s1.Cc1ccc(C2OC(CO)C(O)C(O)C2O)cc1Cc1ccc(-c2ccc(F)cc2)s1.O (stereo not drawn) (library stock concentration (final ~1000-fold dilution): 10 mM),IRF Lucia reporter activity,RAW-Dual [3]; [5],0.0212
same,IRF Lucia reporter activity,RAW-Dual [3]; agonist: LPS (TLR4) 0.1 ug/mL,0.026
Cc1ccc(C2OC(CO)C(O)C(O)C2O)cc1Cc1ccc(-c2ccc(F)cc2)s1.Cc1ccc(C2OC(CO)C(O)C(O)C2O)cc1Cc1ccc(-c2ccc(F)cc2)s1.O (stereo not drawn),IRF Lucia reporter activity,RAW-Dual [1]; [6],0.0328
COc1cc2c(Oc3ccc4[nH]c(C)cc4c3F)ncnc2cc1OCCCN1CCCC1.O=C(O)/C=C\C(=O)O,IRF Lucia reporter activity,RAW-Dual [1]; [6],2.35
Cc1cc2c(F)c(Oc3ncnn4cc(OCC(C)O)c(C)c34)ccc2[nH]1 (stereo not drawn),IRF Lucia reporter activity,RAW-Dual [1]; [4],1.93
Cc1cc2c(F)c(Oc3ncnn4cc(OCC(C)OC(=O)C(C)N)c(C)c34)ccc2[nH]1 (stereo not drawn),IRF Lucia reporter activity,RAW-Dual [1]; [6],2.88
Cc1cc2c(F)c(Oc3ncnn4cc(OCC(C)O)c(C)c34)ccc2[nH]1 (stereo not drawn) (library stock concentration (final ~1000-fold dilution): 10 mM),IRF Lucia reporter activity,RAW-Dual [2]; [5],1.01
same,IRF Lucia reporter activity,RAW-Dual [2]; agonist: LPS (TLR4) 0.1 ug/mL,1.75
COc1cc2c(Oc3ccc4[nH]c(C)cc4c3F)ncnc2cc1OCCCN1CCCC1.O=C(O)/C=C\C(=O)O (library stock concentration (final ~1000-fold dilution): 10 mM),IRF Lucia reporter activity,RAW-Dual [3]; [5],0.783
same,IRF Lucia reporter activity,RAW-Dual [3]; agonist: LPS (TLR4) 0.1 ug/mL,1.92
Cc1cc2c(F)c(Oc3ncnn4cc(OCC(C)OC(=O)C(C)N)c(C)c34)ccc2[nH]1 (stereo not drawn) (library stock concentration (final ~1000-fold dilution): 10 mM),IRF Lucia reporter activity,RAW-Dual [3]; [5],0.967
same,IRF Lucia reporter activity,RAW-Dual [3]; agonist: LPS (TLR4) 0.1 ug/mL,2.13
COS(=O)(=O)[O-].Cc1cc2c3c([n+](C)c4ccc(F)cc4c3c1)-c1cc(F)ccc1N2C (library stock concentration (final ~1000-fold dilution): 10 mM),IRF Lucia reporter activity,RAW-Dual [2]; [5],1.39
same,IRF Lucia reporter activity,RAW-Dual [2]; agonist: LPS (TLR4) 0.1 ug/mL,1.53
CN1CCN(CCCN2c3ccccc3Sc3ccc(Cl)cc32)CC1.O=C(O)/C=C\C(=O)O.O=C(O)/C=C\C(=O)O,IRF Lucia reporter activity,RAW-Dual [1]; [6],0.883
CN1CCN(CCCN2c3ccccc3Sc3ccc(Cl)cc32)CC1.O=C(O)/C=C\C(=O)O.O=C(O)/C=C\C(=O)O (library stock concentration (final ~1000-fold dilution): 10 mM),IRF Lucia reporter activity,RAW-Dual [3]; [5],0.64
same,IRF Lucia reporter activity,RAW-Dual [3]; agonist: LPS (TLR4) 0.1 ug/mL,0.589
O=C(O)C1OC(Oc2cc3oc(-c4ccccc4)cc(=O)c3c(O)c2O)C(O)C(O)C1O (stereo not drawn),IRF Lucia reporter activity,RAW-Dual [1]; [4],1.03
O=C(O)C1OC(Oc2cc3oc(-c4ccccc4)cc(=O)c3c(O)c2O)C(O)C(O)C1O (stereo not drawn) (library stock concentration (final ~1000-fold dilution): 10 mM),IRF Lucia reporter activity,RAW-Dual [2]; [5],0.96
same,IRF Lucia reporter activity,RAW-Dual [2]; agonist: LPS (TLR4) 0.1 ug/mL,0.958
CC(C)OC(=O)C(C)NP(=O)(OCC1OC(n2ccc(=O)[nH]c2=O)C(C)(F)C1O)Oc1ccccc1 (stereo not drawn),IRF Lucia reporter activity,RAW-Dual [1]; [4],1.04
CC(C)OC(=O)C(C)NP(=O)(OCC1OC(n2ccc(=O)[nH]c2=O)C(C)(F)C1O)Oc1ccccc1 (stereo not drawn) (library stock concentration (final ~1000-fold dilution): 10 mM),IRF Lucia reporter activity,RAW-Dual [2]; [5],1.04
same,IRF Lucia reporter activity,RAW-Dual [2]; agonist: LPS (TLR4) 0.1 ug/mL,0.731
COc1cc2c(NC3CCN(C(C)C)CC3)nc(N3CCC(F)(F)CC3)nc2cc1OCCCN1CCCC1 (library stock concentration (final ~1000-fold dilution): 10 mM),IRF Lucia reporter activity,RAW-Dual [3]; [5],0.849
same,IRF Lucia reporter activity,RAW-Dual [3]; agonist: LPS (TLR4) 0.1 ug/mL,4.2
COc1cc2nc(N3CCCC3)nc(NCCCCCN3CCCC3)c2cc1OC (library stock concentration (final ~1000-fold dilution): 10 mM),IRF Lucia reporter activity,RAW-Dual [3]; [5],0.313
same,IRF Lucia reporter activity,RAW-Dual [3]; agonist: LPS (TLR4) 0.1 ug/mL,2.54
COc1cc2nc(N3CCCC3)nc(NCCCCCN3CCCC3)c2cc1OC,IRF Lucia reporter activity,RAW-Dual [1]; [6],0.8
COc1cc2c(NC3CCN(C(C)C)CC3)nc(C3CCCCC3)nc2cc1OCCCN1CCCC1 (library stock concentration (final ~1000-fold dilution): 10 mM),IRF Lucia reporter activity,RAW-Dual [3]; [5],0.154
same,IRF Lucia reporter activity,RAW-Dual [3]; agonist: LPS (TLR4) 0.1 ug/mL,0.0189
COc1cc2c(NC3CCN(C(C)C)CC3)nc(N3CCC(F)(F)CC3)nc2cc1OCCCN1CCCC1,IRF Lucia reporter activity,RAW-Dual [1]; [6],0.652

# Reference: the supplement of paper PMC10037445
